# PubChem BioAssay (EPA / NIEHS)
# Results filed as inconclusive are left out. Activity calls are given as the source filed them. Rule for the calls, unless noted: active = hit-call score of the fitted dose curve at least 0.9, where 1 is the maximum; inconclusive = response in the unintended direction; inactive = score below 0.9.
# How the values were obtained:
# [1] = target: Cellular tumor antigen p53 (Homo sapiens) (UniProt P04637); assay: TOX21_p53_BLA_p2_ratio: Tox21 HCT-116 p53 Agonism Beta-lactamase Assay, Ratio, Phase 2 (AID 2283592)
# Chain of Cellular tumor antigen p53 (Homo sapiens) (P04637 whole entry, looked up): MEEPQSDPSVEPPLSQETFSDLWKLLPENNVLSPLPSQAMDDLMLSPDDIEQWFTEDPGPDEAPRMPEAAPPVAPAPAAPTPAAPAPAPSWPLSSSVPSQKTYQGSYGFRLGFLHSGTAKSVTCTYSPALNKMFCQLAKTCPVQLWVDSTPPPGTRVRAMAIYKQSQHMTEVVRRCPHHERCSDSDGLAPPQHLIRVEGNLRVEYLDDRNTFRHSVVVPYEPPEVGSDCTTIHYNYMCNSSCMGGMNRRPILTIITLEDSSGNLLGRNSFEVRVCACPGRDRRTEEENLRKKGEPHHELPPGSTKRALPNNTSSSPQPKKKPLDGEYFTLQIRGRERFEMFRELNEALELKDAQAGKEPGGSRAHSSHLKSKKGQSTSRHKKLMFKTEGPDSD
# How it was run: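 HCT-116 cells with p53-responsive beta-lactamase reporter, 4000 cells/well, preincubated 5 h, then compound in DMSO (217-fold dilution) for 16 h at 37C. CCF4-AM substrate 2 h at room temperature; 460/530 nm emission ratio fitted upward versus DMSO.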
# [2] = target: Cellular tumor antigen p53 (Homo sapiens) (UniProt P04637); assay: TOX21_p53_BLA_p3_ratio: Tox21 HCT-116 p53 Agonism Beta-lactamase Assay, Ratio, Phase 3 (AID 2283596)
# How it was run: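 HCT116 p53-bla cells (4000/well) given compound in DMSO (217-fold dilution) after 5 h, incubated 16 h at 37C. CCF4-AM substrate 2 h at room temperature; 460/530 nm emission ratio, gain fitted against DMSO.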
# [3] = TOX21_p53_BLA_p4_viability: Viability Assessment in the Tox21 HCT-116 p53 Agonism Beta-lactamase Assay, Phase 4 (AID 2283597);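 note: hits lower the luminescence signal meaning cytotoxicity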
# How it was run: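 HCT-116 p53-bla cells, 4000/well, dosed after 5 h attachment and incubated 16 h at 37 °C, 5% CO2. Viability from CellTiter-Glo ATP luminescence after 30 min at room temperature, taken after the beta-lactamase read; loss of signal indicates cytotoxicity.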
# [4] = target: Cellular tumor antigen p53 (Homo sapiens) (UniProt P04637); assay: TOX21_p53_BLA_p5_ratio: Tox21 HCT-116 p53 Agonism Beta-lactamase Assay, Ratio, Phase 5 (AID 2283599)
# How it was run: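 HCT-116 p53-bla cells (4000/well) plated 5 h, dosed with compound (217-fold DMSO dilution) for 16 h at 37 C; CCF4-AM substrate 2 h at room temperature. Activity is the 460/530 nm emission ratio (405 nm excitation), fitted in gain-of-signal direction versus DMSO.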
# [5] = target: Cellular tumor antigen p53 (Homo sapiens) (UniProt P04637); assay: TOX21_p53_BLA_p4_ratio: Tox21 HCT-116 p53 Agonism Beta-lactamase Assay, Ratio, Phase 4 (AID 2283601)
# How it was run: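 HCT-116 p53 beta-lactamase reporter cells (4000/well) preincubated 5 h, then compound (217-fold dilution of DMSO stock) for 16 h at 37C. CCF4-AM substrate added 2 h at room temperature; 460/530 nm emission ratio fitted upward versus DMSO.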
# [6] = system: Thyroperoxidase (TPO), gene 54314; assay: CCTE_Simmons_AUR_rTPO: CCTE's Amplex UltraRed Assay for Thyroperoxidase (TPO) Inhibition, Simmons Lab (AID 2283662)
# How it was run: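 Cell-free peroxidase activity assay using rat thyroid gland microsomes with excess H2O2 (300 uM) and 25 uM Amplex UltraRed. Compounds tested from 5 nM to 87.5 uM; fluorescence measured after 30 min at 37C, analysed relative to DMSO baseline.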
# [7] = target: Luciferin 4-monooxygenase (Photinus pyralis) (UniProt P08659); assay: CCTE_Simmons_QuantiLum_inhib_2: CCTE's Firefly Luciferase Inhibition Assay, Simmons Lab (AID 2283767)
# Chain of Luciferin 4-monooxygenase (Photinus pyralis) (P08659 whole entry, looked up): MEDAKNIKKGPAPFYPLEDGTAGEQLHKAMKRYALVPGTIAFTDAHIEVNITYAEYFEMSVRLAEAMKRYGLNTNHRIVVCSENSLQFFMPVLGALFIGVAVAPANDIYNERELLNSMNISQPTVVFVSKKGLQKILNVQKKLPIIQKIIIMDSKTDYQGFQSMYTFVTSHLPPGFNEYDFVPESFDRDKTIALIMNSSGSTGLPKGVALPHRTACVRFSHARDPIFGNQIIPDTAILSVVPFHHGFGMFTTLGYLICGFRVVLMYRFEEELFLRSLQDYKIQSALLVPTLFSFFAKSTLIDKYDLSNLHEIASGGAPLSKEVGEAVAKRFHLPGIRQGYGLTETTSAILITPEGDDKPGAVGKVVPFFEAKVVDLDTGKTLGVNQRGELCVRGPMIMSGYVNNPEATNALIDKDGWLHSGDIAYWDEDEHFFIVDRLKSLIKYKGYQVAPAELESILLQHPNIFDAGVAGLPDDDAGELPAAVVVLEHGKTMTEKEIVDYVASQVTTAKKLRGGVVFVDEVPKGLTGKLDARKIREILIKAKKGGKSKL
# How it was run: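 Cell-free recombinant firefly luciferase (5 ng/well) in 200mM potassium phosphate with 1 mg/ml BSA, 30 min at 37C with 8 concentrations from 5 nM to 87.5 uM [final], 0.5% DMSO. Luminescence read after D-luciferin (150uM)/dATP (147uM) reagent injection, pH 7.8; triplicates.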
# [8] = target: Nucleoli Translocation, AR (gene 367) (UniProt P10275); assay: UPITT_HCI_U2OS_AR_TIF2_Nucleoli_Antagonist: University of Pittsburgh U2OS Androgen Receptor-Transcriptional Intermediary Factor 2 (AR-TIF2) Antagonism High Content Imaging Assay for Nucleoli Translocation (AID 2283997)
# Chain of Nucleoli Translocation, AR (gene 367) (P10275 whole entry, looked up): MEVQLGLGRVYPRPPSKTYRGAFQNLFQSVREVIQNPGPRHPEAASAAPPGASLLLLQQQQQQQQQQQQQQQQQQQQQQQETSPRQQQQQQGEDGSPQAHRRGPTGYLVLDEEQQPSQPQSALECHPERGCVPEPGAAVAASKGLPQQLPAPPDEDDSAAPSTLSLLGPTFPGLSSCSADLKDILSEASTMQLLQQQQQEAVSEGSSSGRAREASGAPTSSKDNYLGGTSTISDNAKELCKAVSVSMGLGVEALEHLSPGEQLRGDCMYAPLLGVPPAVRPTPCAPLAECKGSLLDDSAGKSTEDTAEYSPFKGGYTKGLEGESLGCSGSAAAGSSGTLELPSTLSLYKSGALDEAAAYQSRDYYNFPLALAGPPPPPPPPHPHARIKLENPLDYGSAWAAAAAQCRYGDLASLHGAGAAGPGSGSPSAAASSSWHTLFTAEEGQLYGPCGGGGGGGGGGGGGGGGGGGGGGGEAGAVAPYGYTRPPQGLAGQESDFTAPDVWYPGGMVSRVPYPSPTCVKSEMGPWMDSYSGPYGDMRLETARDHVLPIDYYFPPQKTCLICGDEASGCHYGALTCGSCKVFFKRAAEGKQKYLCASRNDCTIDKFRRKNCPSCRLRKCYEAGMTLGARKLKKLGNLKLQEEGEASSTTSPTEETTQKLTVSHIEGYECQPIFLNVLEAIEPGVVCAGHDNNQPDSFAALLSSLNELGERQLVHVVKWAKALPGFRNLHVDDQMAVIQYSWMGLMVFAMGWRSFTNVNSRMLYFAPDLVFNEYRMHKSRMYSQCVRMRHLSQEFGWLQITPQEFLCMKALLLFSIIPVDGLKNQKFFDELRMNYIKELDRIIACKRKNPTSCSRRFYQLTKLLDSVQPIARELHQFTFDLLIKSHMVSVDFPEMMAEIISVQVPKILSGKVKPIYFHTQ
# How it was run: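 U2OS cells co-expressing red-fluorescent-tagged human AR and green-fluorescent-tagged TIF2, imaged by high-content microscopy for nucleolar red fluorescence. Antagonist mode against DHT; primary screen at 20 uM final (0.2% DMSO).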
# [9] = target: Nucleoli Translocation, AR (gene 367) (UniProt P10275); assay: UPITT_HCI_U2OS_AR_TIF2_Nucleoli_Agonist: University of Pittsburgh U2OS Androgen Receptor-Transcriptional Intermediary Factor 2 (AR-TIF2) Agonism High Content Imaging Assay for Nucleoli Translocation (AID 2283998)
# How it was run: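 U2OS cells expressing RFP-tagged human AR and GFP-tagged TIF2; red fluorescence in nucleoli quantified by high-content imaging. Primary screen at 20 uM final (0.2% DMSO); concentration-response 0.195–50 uM (0.5% DMSO), fitted upward versus DMSO.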
# [10] = target: Ratio of Nucleoli Translocation and Cytoplasm, AR (gene 367) (UniProt P10275); assay: UPITT_HCI_U2OS_AR_TIF2_Nucleoli_Cytoplasm_Ratio_Antagonist: University of Pittsburgh U2OS Androgen Receptor-Transcriptional Intermediary Factor 2 (AR-TIF2) Antagonism High Content Imaging Assay for Ratio of Nucleoli Translocation and Cytoplasm (AID 2283999);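 note: antagonists lower the DHT-driven ratio of nucleolar to cytoplasmic red signal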
# Chain of Ratio of Nucleoli Translocation and Cytoplasm, AR (gene 367) (P10275 whole entry, looked up): as above
# How it was run: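 U2OS cells co-expressing RFP-tagged human AR and GFP-tagged TIF2, antagonist mode with DHT as baseline. Nucleolar-to-cytoplasmic red fluorescence ratio imaged by high-content microscopy; final compound 20 uM (0.2% DMSO) primary, 0.195–50 uM (0.5% DMSO) concentration-response.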
# [11] = target: Ratio of Nucleoli Translocation and Cytoplasm, AR (gene 367) (UniProt P10275); assay: UPITT_HCI_U2OS_AR_TIF2_Nucleoli_Cytoplasm_Ratio_Agonist: University of Pittsburgh U2OS Androgen Receptor-Transcriptional Intermediary Factor 2 (AR-TIF2) Agonism High Content Imaging Assay for Ratio of Nucleoli Translocation and Cytoplasm (AID 2284000);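 note: hits raise the red nucleolar to cytoplasm ratio above vehicle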
# How it was run: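 U2OS cells expressing RFP-tagged human AR and GFP-tagged TIF2; high-content imaging ratio of nucleolar to cytoplasmic red fluorescence, fitted as gain of signal vs DMSO. Single point at 20 uM final (0.2% DMSO); concentration-response 0.195-50 uM final (0.5% DMSO).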
# [12] = CCTE_Harrill_HTTr_Apoptosis_MCF7: CCTE's 6-hour Apoptosis Assessment for the High-Throughput Transcriptomics (HTTr) Platform, in MCF-7 cells cultured in DMEM + 10% fetal bovine serum, Harrill Lab (AID 2284011; active = hit-call score of the fitted dose curve at least 0.9, where 1 is the maximum; inactive = score below 0.9)
# How it was run: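 MCF-7 cells in DMEM + 10% FBS exposed 6 h to chemicals over an eight-point dilution series. Caspase-3/7 activation imaged by high-content CellEvent Green staining; fitted bidirectionally versus DMSO.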
# [13] = CCTE_Shafer_MEA_dev_firing_rate_mean: CCTE's Neural Network Formation Assay for Mean Firing Rate, Shafer Lab (AID 2284031; active = hit-call score of the fitted dose curve at least 0.9, where 1 is the maximum; inactive = score below 0.9)
# How it was run: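 Primary rat cortical neurons on 48-well MEA plates, exposed from plating day 0 with dosing renewed on DIV 5 and 9. Mean well firing rate over active electrodes, recorded days 5, 7, 9, 12, summarised as trapezoidal AUC.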
# [14] = CCTE_Shafer_MEA_dev_per_burst_spike_percent: CCTE's Neural Network Formation Assay for Percent of Spikes in a Burst, Shafer Lab (AID 2284032; active = hit-call score of the fitted dose curve at least 0.9, where 1 is the maximum; inactive = score below 0.9)
# How it was run: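 Rat primary cortical neurons on 16-electrode MEA wells, dosed from plating day 0 for 12 days with renewal on DIV 5 and 9; spikes-in-bursts percentage averaged over bursting electrodes, collapsed as AUC across days 5, 7, 9, 12; loss direction versus DMSO.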
# [15] = CCTE_Shafer_MEA_dev_active_electrodes_number: CCTE's Neural Network Formation Assay for Number of Active Electrodes, Shafer Lab (AID 2284040)
# How it was run: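 Primary rat cortical neurons on 16-electrode MEA wells, exposed from day 0 through day 12 with compound renewed at DIV 5 and 9 feeds. Active electrodes (mean firing ≥5 spikes/min) counted at DIV 5, 7, 9, 12; trapezoidal AUC across days, loss-of-signal versus DMSO.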
# [16] = CCTE_Shafer_MEA_dev_burst_rate: CCTE's Neural Network Formation Assay for Burst Rate, Shafer Lab (AID 2284042; active = hit-call score of the fitted dose curve at least 0.9, where 1 is the maximum; inactive = score below 0.9)
# How it was run: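 Cells plated, treated day 0; recorded DIV 5, 7, 9, 12; fed and re-treated DIV 5, 9. Endpoint: bursts per recording time, active-electrode well mean, trapezoidal AUC, fitted in decreasing direction against DMSO baseline.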
smiles,measurement,setting,value
c1ccc2cc3c(cc2c1)-c1cccc2cccc-3c12,AC50,[1],3.24 µM (active)
same,AC50,[2],11 µM (active)
same,outcome,[3],inactive
same,AC50,[4],4.58 µM (active)
same,AC50,[5],1.98 µM (active)
same,outcome,[6],inactive
same,outcome,[7],inactive
same,AC50,[8],1.19 µM (active)
same,outcome,[9],inactive
same,outcome,[10],inactive
same,outcome,[11],inactive
same,outcome,[12],inactive
same,outcome,[13],inactive
same,outcome,[14],inactive
same,outcome,[15],inactive
same,outcome,[16],inactive
